Counter-ions that a name gives are not always drawn.

This assay has as its system Neuro-2a. The assay is described as follows: neurite formation score, plate-normalized to DMSO control mean 5.04 (score (0-8 scale)); higher = more or longer neurites. Conditions: 1 µM. As to the method:
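Neuro-2a mouse neuroblastoma cells in PLL-coated 96-well plates were pre-treated for 1 h in DMEM(+) with each kinase inhibitor at 1 µM, then switched to serum-free DMEM(-) with inhibitor to induce neurite outgrowth and fixed about 2-3 h later. Three blinded observers scored neurite formation from 0 (no neurites) to 8 (long neurites on almost all cells).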
Turning to `O=C1NC(=O)C(=Cc2ccc(-c3ccc(F)cc3)o2)S1` (stereo in doubt), the neurite formation score stood at 4.54.

The molecule `CN1CCN(c2nc(C3=C(c4c[nH]c5ccccc45)C(=O)NC3=O)c3ccccc3n2)CC1` [Sotrastaurin (AEB071)] displayed a neurite formation score of 5.96.

Turning to `CNc1nc(Nc2ccc(C(=O)N3CCOCC3)cc2OC)ncc1Cl`, the neurite formation score amounted to 4.96.

As for `O=S(=O)(c1cccc2cnccc12)N1CCCNCC1` [Fasudil (HA-1077) HCl], the neurite formation score was found to be 4.24.

`Cc1cccc(CC(=O)N2CCc3c2ccc(-c2cn(C)c4ncnc(N)c24)c3F)n1` yielded a neurite formation score of 4.21.

In turn, `CCOc1ccn(-c2ccc(F)cc2)c(=O)c1C(=O)Nc1ccc(Oc2ccnc(N)c2Cl)c(F)c1` registered a neurite formation score of 5.24.

`CNC(=O)c1cc(COc2nnc(Nc3ccc(Cl)cc3)c3ccoc23)ccn1` [Telatinib (BAY 57-9352)]: the neurite formation score is 4.96.

`CNC(=O)c1nn(C)c2c1C(C)(C)Cc1cnc(Nc3ccc(N4CCN(C)CC4)cc3)nc1-2` gave a neurite formation score of 3.29.

The molecule `O=S(=O)(c1cccc2c(O)nccc12)N1CCCNCC1` [Hydroxyfasudil hydrochloride] displayed a neurite formation score of 3.8.

Turning to `Cc1c(NC(=O)c2ccc(C(C)(C)C)cc2)cccc1-c1cn(C)c(=O)c(Nc2ccc(C(=O)N3CCOCC3)cc2)n1`, the neurite formation score came to 5.57.

`Oc1ccc(Nc2nc(-c3ccc(Cl)cc3)cs2)cc1`: the neurite formation score worked out at 4.21.

`Cc1nc(Nc2n[nH]c3c2CN(C(=O)N[C@H](CN(C)C)c2ccccc2)C3(C)C)c2sccc2n1` displayed a neurite formation score of 4.02.

`C=CC(=O)Nc1cccc(Oc2nc(Nc3ccc(N4CCN(C)CC4)cc3OC)ncc2Cl)c1`: the neurite formation score was determined as 4.24.

Molecule `Cc1ccc(NC(=O)c2ccc(CN3CCN(C)CC3)cc2)cc1Nc1nc(-c2cccnc2)cs1` [Masitinib (AB1010)] showed a neurite formation score of 4.24.

With `Oc1ccc(-c2nc(-c3ccc(F)cc3)c(-c3ccncc3)[nH]2)cc1`, the neurite formation score was found to be 4.57.

`COc1cc(Nc2nc3ccccc3nc2NS(=O)(=O)c2ccc(NC(=O)c3ccc(C)c(OC)c3)cc2)cc(OC)c1` registered a neurite formation score of 4.57.

As to `C=CC(=O)Nc1cccc(Sc2nc(Nc3ccc(N4CCN(C)CC4)cc3)ncc2Cl)c1`, the neurite formation score amounted to 4.91.

As for `Cn1cc(C2=C(c3ccc(Cl)cc3Cl)C(=O)NC2=O)c2ccccc21`, the neurite formation score was 4.14.

On to `Cc1[nH]c(/C=C2\C(=O)Nc3ccccc32)c(C)c1CCC(=O)O` [TSU-68 (SU6668,Orantinib)], for which the neurite formation score worked out at 4.57.

The molecule `N#Cc1c(Oc2ccc(F)c(NC(=O)Cc3cccc(C(F)(F)F)c3)c2)ccc2nc(NC(=O)C3CC3)sc12` yielded a neurite formation score of 1.9.

`COc1c(C)c(C(=O)c2ccc(N)c(C(=O)O)c2)n2ccccc12` gave a neurite formation score of 4.96.

Take `CCn1c(-c2nonc2N)nc2c(C#CC(C)(C)O)ncc(OC[C@H]3CCCNC3)c21`: the neurite formation score was found to be 4.02.

Consider `CCS(=O)(=O)c1cccc(-c2cc(C(=O)NC3CCN(C)CC3)c(C)c3[nH]c4ncc(C)cc4c23)c1`, for which the neurite formation score was 2.69.

`CCN(CC)CCCC(C)Nc1nc(C)cc(Nc2ccc3nc(C)cc(N)c3c2)n1` (stereo not given) came in with a neurite formation score of 4.91.

`C=CC(=O)Nc1cccc(Nc2nc(Nc3ccc(OCCOC)cc3)ncc2F)c1` returned a neurite formation score of 4.91.

As for `CNC(=O)c1ccccc1Nc1cc(Nc2ccc(N3CCOCC3)cc2OC)ncc1C(F)(F)F`, the neurite formation score worked out at 5.02.

The molecule `COc1ccc2c(c1)c(C1=C(c3c[nH]c4ccccc34)C(=O)NC1=O)cn2CCCN(C)C` came in with a neurite formation score of 5.24.

With `CCN(CC)CCNC(=O)c1c(C)[nH]c(/C=C2\C(=O)Nc3ccc(F)cc32)c1C` [Sunitinib], the neurite formation score came to 5.63.

For the molecule `C=CCc1ccc(O)c(-c2ccc(O)c(CC=C)c2)c1` [Honokiol], the neurite formation score was 4.47.

As for `CC(C)c1cc(CNc2nc(Nc3cc(C4CC4)[nH]n3)cc(N3CCN(C)CC3)n2)on1`, the neurite formation score is 0.692.

`CCS(=O)(=O)Nc1ccc2[nH]c(O)c(C(=Nc3ccc(CN4CCCCC4)cc3)c3ccccc3)c2c1` [Hesperadin] registered a neurite formation score of 1.02.

Regarding `CC(C)(CCCCCC(O)CCCCCC(C)(C)C(=O)O)C(=O)O`, the neurite formation score was determined as 0.138.

`Cc1nc(NC(=O)N2CCC[C@H]2C(N)=O)sc1-c1csc(C(C)(C)C)n1` yielded a neurite formation score of 4.57.

For `COc1ccc(CNC(=O)Nc2ncc([N+](=O)[O-])s2)cc1`, the neurite formation score was 4.91.

As to `CCn1nnc2c(N3CCOCC3)nc(-c3ccc(NC(=O)Nc4ccc(C(=O)N5CCN(C)CC5)cc4)cc3)nc21`, the neurite formation score was found to be 3.14.

On to `CNC(=O)c1ccccc1Sc1ccc2c(/C=C/c3ccccn3)n[nH]c2c1`, for which the neurite formation score amounted to 3.57.

Molecule `C[C@@]1(C(=O)Nc2ccc(F)nc2)CCCN1c1nc(Nc2cc(C3CC3)n[nH]2)c2cccn2n1` came in with a neurite formation score of 4.57.

For the molecule `CNC(=O)CN1CCC(Oc2cc3c(Nc4cccc(Cl)c4F)ncnc3cc2OC)CC1` [AZD8931 (Sapitinib)], the neurite formation score came to 4.29.

For `CNc1nc(-c2ccc3c(N)n[nH]c3c2)cc(N2C[C@@H](C(=O)NC3CCCCC3)CC[C@H]2C)n1`, the neurite formation score is 4.88.

For the molecule `NC1(C(=O)N[C@@H](CCO)c2ccc(Cl)cc2)CCN(c2ncnc3[nH]ccc23)CC1`, the neurite formation score came to 5.57.

Source of the values: the supplement of paper PMC8047044.
